# Measurements reported in PubChem BioAssay AID488864 (Broad Institute, 2010).
# Measured potencies and affinities stand elsewhere. Activity calls are given as the source filed them.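 How the source made its calls: active means ATP signal reduced by compound, with fitted active dose under ten times the top valid tested dose; inactive means the rest, compounds that increase ATP levels included.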
# Experiment: cellular ATP toxicity in rat beta cells – cell-based, CellTiter-Glo luminescence, INS-1E, dry powder, cytotoxicity control for beta-cell cytokine protection project, dose response (AID 488864)
# Details: INS-1E rat beta cells, 48 h, no cytokines; series mostly up to 26 µM; activity change, negative = ATP decrease: at the top concentration
row,Structure (SMILES),"activity change, negative = ATP decrease"
1,N#Cc1ccc2cc(Br)c(C(F)(F)P(=O)(O)O)cc2c1,-3.66% (inactive)
2,COc1ccc(S(=O)(=O)N(C)C[C@@H]2Oc3c(cccc3N(C)C)C(=O)N([C@@H](C)CO)C[C@H]2C)cc1,5.31% [at 23.5 µM] (inactive)
3,COc1ccc(S(=O)(=O)N(C)C[C@@H]2Oc3c(NC(=O)Nc4ccccc4)cccc3C(=O)N([C@@H](C)CO)C[C@H]2C)cc1,2.87% (inactive)
4,COc1ccc(S(=O)(=O)N(C)C[C@@H]2Oc3ccc(NC(=O)Nc4cccc5ccccc45)cc3C(=O)N([C@@H](C)CO)C[C@H]2C)cc1,4.91% (inactive)
5,COc1ccc(S(=O)(=O)N(C)C[C@@H]2Oc3c(NC(=O)Nc4ccc(C(F)(F)F)cc4)cccc3C(=O)N([C@@H](C)CO)C[C@H]2C)cc1,-1.88% (inactive)
6,C[C@@H]1CN([C@@H](C)CO)C(=O)c2cccc(NS(=O)(=O)c3ccccc3)c2O[C@H]1CN(C)Cc1ccc(C(F)(F)F)cc1,1.05% (inactive)
7,COc1ccc(S(=O)(=O)Nc2cccc3c2O[C@@H](CN(C)S(=O)(=O)c2ccc(OC)cc2)[C@H](C)CN([C@@H](C)CO)C3=O)cc1,0.616% (inactive)
8,C[C@@H]1CN([C@H](C)CO)C(=O)c2cccc(NC(=O)Nc3ccccc3)c2O[C@H]1CN(C)S(=O)(=O)c1ccc(F)cc1,1.43% (inactive)
9,COc1ccc(S(=O)(=O)N(C)C[C@@H]2Oc3c(NC(=O)c4ccncc4)cccc3C(=O)N([C@@H](C)CO)C[C@H]2C)cc1,-4.04% (inactive)
10,COc1ccc(S(=O)(=O)N(C)C[C@@H]2Oc3c(NC(=O)Nc4ccc(F)cc4)cccc3C(=O)N([C@@H](C)CO)C[C@H]2C)cc1,5.46% [at 23.5 µM] (inactive)
11,COc1ccc(S(=O)(=O)N(C)C[C@@H]2Oc3c(NC(=O)C4CCOCC4)cccc3C(=O)N([C@@H](C)CO)C[C@H]2C)cc1,-5.52% [at 23.5 µM] (inactive)
12,COc1ccc(S(=O)(=O)N(C)C[C@@H]2Oc3c(NC(=O)Nc4ccccc4)cccc3C(=O)N([C@H](C)CO)C[C@H]2C)cc1,1.41% (inactive)
13,COc1ccccc1S(=O)(=O)N(C)C[C@@H]1Oc2c(NC(=O)Nc3cccc4ccccc34)cccc2C(=O)N([C@@H](C)CO)C[C@H]1C,10% (inactive)
14,C[C@@H]1CN([C@H](C)CO)C(=O)c2cccc(NC(=O)Nc3cccc4ccccc34)c2O[C@H]1CN(C)S(=O)(=O)c1ccc(Cl)cc1,6.88% (inactive)
15,COc1ccc(S(=O)(=O)N(C)C[C@@H]2Oc3c(NC(=O)c4cccc5ccccc45)cccc3C(=O)N([C@@H](C)CO)C[C@H]2C)cc1,4.48% (inactive)
16,COc1ccc(S(=O)(=O)N(C)C[C@@H]2Oc3c(NC(=O)Nc4cccc5ccccc45)cccc3C(=O)N(C(C)C)C[C@H]2C)cc1,0.128% (inactive)
17,C[C@@H]1CN([C@@H](C)CO)C(=O)c2cccc(NC(=O)Nc3cccc(Cl)c3Cl)c2O[C@H]1CN(C)S(=O)(=O)c1ccc2c(c1)OCCO2,2.89% (inactive)
18,COc1ccc(S(=O)(=O)N(C)C[C@@H]2Oc3c(NC(=O)Nc4cccc5ccccc45)cccc3C(=O)N([C@@H](C)CO)C[C@H]2C)c(OC)c1,7.76% (inactive)
19,C[C@@H]1CN([C@@H](C)CO)C(=O)c2cccc(NC(=O)Nc3ccccc3)c2O[C@H]1CN(C)S(=O)(=O)c1ccc(Cl)cc1,3.91% (inactive)
20,COc1ccc(S(=O)(=O)N(C)C[C@@H]2Oc3c(NC(=O)NC(C)C)cccc3C(=O)N([C@@H](C)CO)C[C@H]2C)cc1,1.96% (inactive)
21,Cc1ccc(S(=O)(=O)N(C)C[C@@H]2Oc3c(NC(=O)Nc4ccccc4)cccc3C(=O)N([C@@H](C)CO)C[C@H]2C)cc1,8.13% (inactive)
22,COc1ccc(S(=O)(=O)N(C)C[C@@H]2Oc3c(NC(=O)Nc4cccc5ccccc45)cccc3C(=O)N([C@@H](C)CO)C[C@H]2C)cc1OC,1.83% (inactive)
23,COc1ccc(S(=O)(=O)N(C)C[C@@H]2Oc3c(NS(=O)(=O)c4ccc(Cl)cc4)cccc3C(=O)N([C@@H](C)CO)C[C@H]2C)cc1,2.03% (inactive)
24,C[C@@H]1CN([C@@H](C)CO)C(=O)c2cccc(NC(=O)Nc3cccc4ccccc34)c2O[C@H]1CN(C)S(=O)(=O)c1ccc2ncsc2c1,-1.15% (inactive)
25,COc1ccc(S(=O)(=O)N(C)C[C@@H]2Oc3c(NC(=O)C4CC4)cccc3C(=O)N([C@@H](C)CO)C[C@H]2C)cc1,1.69% [at 23.5 µM] (inactive)
26,COc1ccc(S(=O)(=O)N(C)C[C@@H]2Oc3c(NS(=O)(=O)c4cn(C)cn4)cccc3C(=O)N([C@@H](C)CO)C[C@H]2C)cc1,-1.6% (inactive)
27,Cc1ccc(S(=O)(=O)N(C)C[C@@H]2Oc3c(NC(=O)Nc4ccc(F)cc4)cccc3C(=O)N([C@H](C)CO)C[C@H]2C)cc1,5.77% (inactive)
28,COc1ccc(S(=O)(=O)N(C)C[C@@H]2Oc3c(NC(=O)Nc4cccc5ccccc45)cccc3C(=O)N([C@H](C)CO)C[C@H]2C)cc1,13.1% [at 23.5 µM] (inactive)
29,COc1ccc(S(=O)(=O)N(C)C[C@@H]2Oc3c(NC(=O)Nc4cccc5ccccc45)cccc3C(=O)N([C@@H](C)CO)C[C@@H]2C)cc1,3.54% (inactive)
